Nine compounds from PubChem BioAssay (NCI) can be followed below.

This is part of a sample that, as a whole, favours compounds with a hit. Of some 83,000 tested, about 20% had one in any assay.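 Testing used 96-well plates and a 48-hour single-concentration exposure. Example: -40 means 40% of the starting cells died.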 A number with no mark means an inactive call. The source made the active and inactive calls. How the source made its calls: active means growth percent below 10; inactive means the rest.

Assay in all cases: NCI-60 one-dose screen, 48 h (100 = growth as untreated, 0 = no growth, -100 = all killed)
The subject of assay [1] is SR leukemia. Conditions: 10 µM unless noted.
Assay [2] deals with RPMI-8226 leukemia. The conditions noted are these: 10 µM unless noted.
The test system of assay [3] is OVCAR-8 ovarian. The conditions noted are these: 10 µM unless noted.
Assay [4] relates to OVCAR-5 ovarian. Conditions: 10 µM unless noted.
The test system of assay [5] is OVCAR-4 ovarian. Conditions: 10 µM unless noted.
Assay [6] has as its system SK-OV-3 ovarian. Conditions: 10 µM unless noted.
In assay [7] the test system is IGROV1 ovarian. The conditions noted are these: 10 µM unless noted.
The subject of assay [8] is OVCAR-3 ovarian. Conditions: 10 µM unless noted.
For assay [9], the system named is NCI/ADR-RES ovarian. The conditions noted are these: 10 µM unless noted.
Assay [10] relates to T-47D breast. The conditions noted are these: 10 µM unless noted.
Assay [11] deals with BT-549 breast. The conditions noted are these: 10 µM unless noted.
The subject of assay [12] is MDA-MB-435 melanoma. The conditions noted are these: 10 µM unless noted.
Assay [13] relates to HCT-116 colon. Conditions: 10 µM unless noted.
Assay [14] deals with HCC-2998 colon. Conditions: 10 µM.
Assay [15] has as its system KM12 colon. The conditions noted are these: 10 µM unless noted.
For assay [16], the system named is SW-620 colon. The conditions noted are these: 10 µM unless noted.
Assay [17] concerns MCF7 breast. The conditions noted are these: 10 µM unless noted.

Consider `O=C(NC[C@H](O)CO)c1ccncc1Nc1ccc(I)cc1F`, for which the growth in [1] is 57.2%; in assay [2] it was 74.6%; in assay [3], 66.9%; in assay [4], 7.42% (active); in assay [5], 41.4%; in [6], 33.8%. Further, the growth is 16.3% in assay [7]; 83.7% in [8]; 58.7% in assay [9]; 47.7% in [10]; 88% in [11]; 35.2% in [12]. Besides, the growth in assay [13] is 9.79% (active); in assay [14] it was 2.1% (active); in assay [15], 16.6%.
For the compound `COc1ccc2c(c1)cn1c3ccc(O)cc3nc(N)c21`, the growth was 3.65% (active) in assay [1]; 25.4% in [2]; 28.1% in assay [3]; 38.3% in [4]; 37.7% in assay [5]; 5.03% (active) in assay [6]. For the same compound, the growth was 17.4% in assay [7]; 43% in assay [8]; -0.794% (active) in assay [9]; 37.3% in assay [10]; -16.6% (active) in assay [12]; 26.8% in assay [16]. The growth in assay [17] was 17.2%; in [13] it was 18%; in assay [14], 22.5%; in [15], 27.1%.
As to `O=C(O)c1ccc(Nc2ncc3c(n2)-c2ccc(Cl)cc2C(c2c(F)cccc2F)=NC3)cc1`, the growth in assay [1] is 24.2%; in [2], 47.7%; in [3], 43%; in assay [4] it was 59.3%; in [5], 79.6%; in assay [6], 59.7%. Moreover, the growth in [7] was 41.8%; in assay [8], 64.5%; in assay [9], 55.4%; in assay [10], 47.5%; in assay [11] it was 57.1%; in assay [12], 70.7%. The growth was 49.3% in [17], 43.6% in assay [13], 78.5% in [14] and 28.3% in assay [15].
Take `Cc1cc(Nc2ncnc3ccc(NC4=NC(C)(C)CO4)cc23)ccc1Oc1ccn2ncnc2c1`: the growth was -14.4% (active) in [1]; 24.3% in assay [2]; 37.3% in [3]; 14.3% in assay [4]; 44.2% in assay [5]; 14.6% in assay [6]. For the same compound, the growth in assay [7] was -19.6% (active); in assay [8], 46.8%; in assay [9], 63.3%; in assay [10] it was 32.3%; in assay [11], 42.4%; in assay [12] it was 43.9%. Moreover, the growth was 21.4% in assay [17], 16.1% in [13], 18.9% in [14] and 21.3% in assay [15].
In the case of `Cc1nc(N)sc1-c1ccnc(Nc2ccc(N3CCOCC3)cc2)n1`, the growth is 2.59% (active) in assay [1]; 31.4% in assay [2]; 34.2% in [3]; 42.8% in assay [4]; 53.7% in assay [5]; 8.94% (active) in assay [6]. In addition, the growth in assay [7] was 12.3%; in [8], 59.6%; in assay [9], 61.4%; in assay [10] it was 29.8%; in assay [11], 17.3%; in assay [12] it was 67.2%. The growth was 27.2% in [17], 26.2% in assay [13], 77.8% in assay [14] and 23.7% in assay [15].
Consider `Cn1cc(-c2cnn3c(N)c(Br)c([C@@H]4CCCNC4)nc23)cn1`, for which the growth was 4.1% (active) in [1]; 24.3% in assay [2]; 50.8% in assay [3]; 56.9% in assay [4]; 61.2% in [5]; 38.1% in [6]. For the same compound, the growth in assay [7] was 36.9%; in assay [8], 59.8%; in assay [9], 51.5%; in [10], 59.8%; in assay [12], 39.1%; in assay [16], 63.8%. For the same compound, the growth in [17] is 31.5%; in [13], 35.8%; in assay [14], 53.7%; in [15] it was 18.4%.
For `O=C1NC(=O)/C(=C/c2ccc3nccc(-c4ccncc4)c3c2)S1`, the growth is -26.5% (active) in assay [1]; -16.5% (active) in [2]; -18.8% (active) in [3]; -30.1% (active) in assay [4]; -22.7% (active) in [5]; -60.3% (active) in assay [6]. Moreover, the growth in [7] is -60.1% (active); in assay [8], -30.4% (active); in assay [9], -14.6% (active); in assay [10], -41.7% (active); in assay [11], -36.7% (active); in assay [12], -11% (active). Besides, the growth in [17] is 0.645% (active); in [13], -38.6% (active); in assay [15], 1.44% (active).
For the compound `COc1cc2ncnc(Nc3ccc(F)c(Cl)c3)c2cc1NC(=O)/C=C/CN1CCCCC1`, the growth was -14.5% (active) in [1]; -31.2% (active) in assay [2]; -38.2% (active) in assay [3]; -22% (active) in assay [4]; -57.5% (active) in assay [5]; -93.5% (active) in assay [6]. In addition, the growth is -47.7% (active) in assay [7]; -83.2% (active) in assay [8]; -55% (active) in assay [9]; -63% (active) in assay [10]; -32.4% (active) in assay [11]; -95.3% (active) in [12]. For the same compound, the growth was -78.4% (active) in [16], -78.5% (active) in assay [13], -88% (active) in [14] and -83.8% (active) in assay [15].
Turning to `COc1cc2nccc(Oc3ccc(NC(=O)Nc4cc(C)on4)c(Cl)c3)c2cc1OC`, the growth in assay [1] is 4.19% (active); in assay [2], 21%; in assay [3], 15.3%; in assay [4], 20.2%; in assay [5] it was 31.1%; in assay [6] it was -17.3% (active). For the same compound, the growth in [7] was 0.0648% (active); in assay [8], 35.1%; in assay [9], 10.2%; in assay [10] it was -1.14% (active); in assay [11], 19.6%; in [12], 14.8%. For the same compound, the growth in [16] was 10.7%; in assay [13], -4.79% (active); in assay [14], 56.6%; in assay [15], 11.4%.
